Results as given in PubChem BioAssay AID602387 (Sanford-Burnham Center for Chemical Genomics, 2012).
Among all 2,300 compounds or so, about 30 (1%) were called active. Only a sample is shown. A number with no mark means an inactive call.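 The calls were made as follows: active = activation of at least 30% at 10 µM; inactive = the rest.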

Assay: spectral interference with molecular beacon fluorescence, confirmation, artefact control for DNMT1 inhibitor project, biochemical, fluorescent molecular beacon, single concentration (AID 602387);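 also: DNMT1 catalytic domain with a HinP1I cleavage step and a FAM/dabcyl DNA beacon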
Settings: DNMT1 molecular beacon spectral interference counterscreen, fluorescence 485/520; at 10 µM; active compounds read high

Structure (SMILES) | activation (fluorescence interference)
CCc1nn(-c2cc(Oc3cccc4ccccc34)nc(-c3ccccc3)n2)c(N)c1C#N | 1.42%
Cc1cc(O)c(C(=O)/C=C/c2c(F)c(F)c(F)c(F)c2F)c(=O)o1 | 6.03%
Oc1c(C(c2ccco2)N2CCC3(CC2)OCCO3)sc2ncnn12 (stereo not drawn) | 3.04%
Cc1ccc(-c2cc(C(=O)NCc3cn(C)nc3C)c3cc(Br)ccc3n2)cc1 | 2.74%
CN(Cc1nc2ccc(F)cc2[nH]1)Cc1nc(CC2CC2)no1 | 5.14%
O=C(c1ccc(CS(=O)(=O)c2ccccc2)o1)N1CCN(c2ccccc2)CC1 | -0.52%
COc1ccc2sc(-c3ccc(S(C)(=O)=O)cc3)c(-c3ccc(C(N)=O)cc3)c2c1 | 4.53%
CCN(C(=O)CSc1nc(N)cc(=O)[nH]1)C1CCS(=O)(=O)C1 (stereo not drawn) | 2.08%
Cc1ccc2cc(C)c(N3CCC(C)CC3)nc2c1 | 2.52%
COc1ccc(CC(=O)Nc2ccc(-c3nnc(-c4ccccc4)o3)cc2)cc1 | -2.31%
O=c1[nH]c(/C=C/c2cccc(Br)c2)nc2ccccc12 | -5.42%
COc1ccc(C(=O)/C=C/c2ccc(-c3ccccc3)cc2)cc1CSCC(=O)O | -0.97%
O=C(CCS(=O)(=O)c1ccc(Br)cc1)NCCc1ccc(Cl)cc1 | 1.71%
CS(=O)(=O)c1ccc2c(c1)SC1=NC(=O)/C(=C/c3ccco3)C(=N)N12 | 1.32%
C=CCn1c(=NC(=O)c2ccc(S(=O)(=O)N3CCCC3)cc2)sc2cc(NC(C)=O)ccc21 | -2.75%
CCNC(=O)C1CCCN(C(=O)c2cc(F)ccc2C)CC1 (stereo not drawn) | 5%
CCN1CCN(Cc2nc3c(c(=O)n(C)c(=O)n3C)n2CC(=O)c2ccccc2)CC1 | 2.13%
CN(C)/C=C(/C(=O)c1ccc(Cl)cc1)S(=O)(=O)c1ccccc1 | 1.79%
O=C1CCCC(O)=C1C=NCCc1ccccc1 | 5.41%
c1ccc2cc3[nH]c(CN4CCCCC4)nc3cc2c1 | 5.49%

Structure (SMILES) | activation (fluorescence interference)
COc1ccc(NC(=O)CN(C)C(=O)c2cc(C3CC3)nn2-c2ccccc2)cc1 | 0.09%
O=C(CCN1C(=O)C2C3C=CC(C3)C2C1=O)Nc1ccccc1F (stereo not drawn) | 1.81%
CCOC(=O)/C(C#N)=C/c1ccc(OCC(=O)Nc2ccccc2)c(OC)c1 | 6.65%
CCOC(=O)c1cccc(NC(=O)C2CCCN(S(=O)(=O)c3cnc[nH]3)C2)c1 (stereo not drawn) | 2.94%
CCOC(=O)C(NC(=O)CC(C)C)(Nc1sc2c(c1C(N)=O)CCCC2)C(F)(F)F (stereo not drawn) | 6.15%
COc1ccc(/C=C2\SC(=N)N(c3ccc(F)cc3)C2=O)cc1 | 2.19%
CC1(C)Cc2nc3sc4c(SCC(=O)NC(c5ccccc5)c5ccccc5)ncnc4c3cc2CO1 | 1.08%
CSc1ccc(CNC(=O)c2ccc(NC(=O)C3=CSCCO3)cc2)cc1 | 4.08%
O=C(c1cccs1)N1CCC(c2nc3ccccc3s2)CC1 | 4.65%
CCOc1ccccc1/C=c1\sc2nc(-c3ccco3)nn2c1=O | 3.15%
C/C(=N\Nc1ccc(S(N)(=O)=O)cc1[N+](=O)[O-])c1cccs1 | 0.04%
Cc1ccccc1-n1cc(CNC(=O)CC2C(=O)NCCN2C/C=C/c2ccccc2)cn1 (stereo not drawn) | 1.73%
CN(CCOc1ccccc1)C(=O)c1cc(-c2ccco2)nc2ccccc12 | 3.34%
N#Cc1ccccc1CN1C(=O)S/C(=C/c2cccn2-c2cccc(C(=O)O)c2)C1=O | 1.4%
COc1ccc(Br)cc1/C=N/Nc1ccc(S(=O)(=O)Nc2ccccc2C(=O)O)cc1[N+](=O)[O-] | -9.44%
COc1ccc(CC(=O)Nc2ccc(-c3nnc(-c4ccc(C)cc4)o3)cc2)cc1 | -5.84%
NC1=CC(=O)C(=O)c2cccnc21 | 34.8% (active)
C=CC1=C(C(=O)O)N2C(=O)[C@@H](NC(=O)/C(=N\OCC(=O)O)c3csc(N)n3)[C@H]2SC1 | 7.32%
Cc1ccccc1NC(=O)CN1C(=O)N/C(=C\c2cccn2-c2cccc(C(=O)O)c2)C1=O | -2.61%
O=C(COc1ccc(/C=N/NC(=O)c2ccc(O)cc2)cc1)Nc1ccc([N+](=O)[O-])cc1 | -12.5%

Structure (SMILES) | activation (fluorescence interference)
COc1cc(-c2nnc(NC(=O)CS(=O)(=O)c3ccc(Cl)cc3)o2)cc(OC)c1OC | 5.03%
O=C(COC(=O)c1ccccc1O)NCc1ccco1 | 6.37%
O=C(Nc1cccc(F)c1)c1cc(-c2ccco2)nc2ccccc12 | 3.89%
COc1ccc(OCC(=O)NNC(=O)c2ccc(-c3ccccc3)cc2)cc1 | 1.59%
CC(=O)c1ccc(NC(=O)c2ccc3c(Cl)c4c(nc3c2)CCCC4)cc1 | -4.05%
CCOc1cc(NC(=O)c2ccco2)c(OCC)cc1NC(=O)COc1ccccc1 | -8.28%
C=CC[C@@H](CC(=O)N[C@H](CO)Cc1ccccc1)C(=O)N[C@@H](COC(=O)[C@@H](CC=C)Cc1ccc(F)cc1)Cc1c[nH]c2ccccc12 | 10.2%
c1ccc2cc3c(NCCN4CCOCC4)ccnc3cc2c1 | -0.48%
O=C(CN1CCCSc2ccccc21)N1CCN(S(=O)(=O)c2cccc(F)c2)CC1 | 2.83%
O=C(Oc1ccc(-c2nc(-c3ccccn3)no2)cc1)c1ccccc1 | -1.62%
Cc1ccc2[nH]c(=O)c(-c3nc4c(C)cccn4c3NCc3ccco3)cc2c1 | -3.31%
CCOc1ccc(CN2CCC(n3nccc3NC(=O)C3CC3)CC2)cc1CO | 3.5%
NNc1cccc(C=Cc2ccccc2)cc1=O | -0.89%
CCOC(=O)N1CC=C2C(C#N)=C(N)C(C#N)(C#N)[C@H](c3cccs3)[C@H]2C1 | 9.6%
CC1CN(C(=O)c2ccccc2NS(=O)(=O)c2cccc([N+](=O)[O-])c2)CC(C)O1 (stereo not drawn) | 1.08%
Cc1nnc(N/N=C/c2cccs2)[nH]c1=O | 1.29%
C=C(C)C(=O)Nc1cccc(C2=NOC3(C2)C[C@H](C(N)=O)N(C(=O)C(c2ccccc2)c2ccccc2)C3)c1 (stereo partly drawn) | -0.25%
Cc1onc(-c2ccccc2)c1C(=O)Nc1ccccc1C#N | 3.12%
